Values joined by “and” are separate entries in the source; they are usually repeats but may differ in a detail not shown here. Equal values may be shown once. Records with an inconclusive call do not appear. Active and inactive are the calls of the source. Unless noted, calls come from the whole dose curve; as a rule, active = well fitted curve in the direction sought with a large enough effect; inconclusive = small, poorly fitted or top-dose-only effect, or another doubt; inactive = no such curve, though single readings can be large; an effect the other way counts as inactive or inconclusive.
Tests used:
Tov112D = test: Primary qHTS to identify gynecologic anti-cancer compounds using libraries of approved drugs and bioactive compounds (AID 1345084); conditions: Gynecologic cancer cell panel viability, ATPlite luminescence, 48 h; series mostly up to 57.5 µM; note: % is set by controls: 0 for no effect and ±100 for the full control effect; nearly all actives have a fitted effect of over 55% in size
Procedure, shortened: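 Cytotoxicity screen measuring ATP content by luciferase luminescence. Each compound is applied at five concentrations for 48 h at 37 C with 5% CO2.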

[1] = Drug repurposing screens with cells derived from glioblastoma tumor samples (AID 1345199); conditions: GBM patient neurospheres viability, ATP luminescence, 48 h; note: nearly all actives have a fitted effect of over 40% in size; note: potency is the fitted concentration of half-maximal effect; for activity, negative = cell killing: % is set by controls: 0 for no effect and ±100 for the full control effect
Procedure, shortened: (§1)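 Four patient lines of CD133+ GBM neurospheres were screened at several concentrations; hits were retested in those lines plus three slower-growing GBM lines, using 48-hour treatment and ATP-based viability.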

astro = test: as above; conditions: viability, ATP luminescence, 48 h; series mostly up to 45.9 µM
Procedure, shortened: as §1

[2] = target: Nuclear receptor subfamily 1 group I member 2 (Rattus norvegicus) (UniProt Q9R1A7); test: qHTS assay for small molecule activators of the rat pregnane X receptor (rPXR) signaling pathway (AID 651751; call rule not given here; note: 0% is about no effect); conditions: rPXR reporter cells, luciferase (One-Glo), 24 h
[3] = qHTS assay for small molecule activators of the human pregnane X receptor (PXR) signaling pathway (AID 720659; call rule not given here; note: 0% is about no effect); conditions: DPX-2 HepG2 CYP3A4-luciferase, 24 h; series mostly up to 92.3 µM
[4] = at 45.9 µM (top of the series), tumour line B
[5] = at 45.9 µM (top of the series), tumour line D
[6] = at 46.1 µM (top of the series), tumour line C
[7] = at 46 µM (top of the series), tumour line A

Chain of Nuclear receptor subfamily 1 group I member 2 (Rattus norvegicus) (Q9R1A7 whole entry, looked up): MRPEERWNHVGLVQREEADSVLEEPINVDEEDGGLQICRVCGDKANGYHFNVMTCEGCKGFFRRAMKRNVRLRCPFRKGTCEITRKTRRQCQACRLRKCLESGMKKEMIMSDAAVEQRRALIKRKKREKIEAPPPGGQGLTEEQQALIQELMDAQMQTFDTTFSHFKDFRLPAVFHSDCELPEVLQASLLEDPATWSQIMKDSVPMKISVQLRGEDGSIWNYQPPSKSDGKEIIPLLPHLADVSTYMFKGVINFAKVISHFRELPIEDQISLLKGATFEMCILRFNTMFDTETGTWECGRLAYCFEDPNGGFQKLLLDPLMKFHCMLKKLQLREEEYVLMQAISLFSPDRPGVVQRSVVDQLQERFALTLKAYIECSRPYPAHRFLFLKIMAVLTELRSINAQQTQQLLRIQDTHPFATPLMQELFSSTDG

CN(C(=O)C(Cl)Cl)c1ccc(OC(=O)c2ccco2)cc1
inactive: Potency (Tov112D) | activity, negative = cell killing [1, 4] -5.88% | activity, negative = cell killing [1, 5] -16.9% | activity, negative = cell killing [1, 6] -29.6% | Potency (astro)
active: Potency ([1]; tumour line A) 35.5 µM

O=C(O)Cc1ccc(OCCNC[C@H](O)c2ccccc2)cc1
inactive: Potency (Tov112D) | activity, negative = cell killing [1, 4] -8.45% | activity, negative = cell killing [1, 5] 5.34% | activity, negative = cell killing [1, 7] -29.2% | activity, negative = cell killing [1, 6] 9.13% | Potency (astro)

CCN1CCN(C(=O)N[C@@H](C(=O)N[C@@H]2C(=O)N3[C@@H]2SC(C)(C)[C@H]3C(=O)O)c2ccccc2)C(=O)C1=O
inactive: Potency (Tov112D) | activity, negative = cell killing [1, 4] -6.11% | activity, negative = cell killing [1, 5] -1.23% | activity, negative = cell killing [1, 7] -24% | activity, negative = cell killing [1, 6] 3.83% | Potency (astro)

CC1c2ccccc2CN1NC(=O)c1ccc(Cl)c(S(N)(=O)=O)c1 (configuration not stated)
inactive: Potency (Tov112D) | activity, negative = cell killing [1, 4] -2.5% | activity, negative = cell killing [1, 5] -6.17% | activity, negative = cell killing [1, 7] -22.8% | activity, negative = cell killing [1, 6] -11.2% | Potency (astro)

O=C(O)CNC(=O)CNC(=O)CNC(=O)CSC(=O)c1ccccc1
inactive: Potency (Tov112D) | activity, negative = cell killing [1, 4] 2.75% | activity, negative = cell killing [1, 5] -4.9% | activity, negative = cell killing [1, 7] -23.1% | activity, negative = cell killing [1, 6] -10.1% | Potency (astro)

CCC(C(=O)NC(=O)NC(C)=O)c1ccccc1 (configuration not stated)
inactive: Potency (Tov112D) | activity, negative = cell killing [1, 4] -11.4% | activity, negative = cell killing [1, 5] -13.3% | activity, negative = cell killing [1, 7] -27.9% | activity, negative = cell killing [1, 6] -4.25% | Potency (astro)

CCO[C@H](Cc1ccc(OCCc2ccc(OS(C)(=O)=O)cc2)cc1)C(=O)O
active: Potency ([1]; tumour line A) 14.1 µM
inactive: Potency (Tov112D) | activity, negative = cell killing [1, 4] -8.78% | activity, negative = cell killing [1, 5] -11.2% | activity, negative = cell killing [1, 6] -26% | Potency (astro)

Cc1cccc(C)c1NC(=O)c1cc(S(N)(=O)=O)c(Cl)cc1O
active: Potency ([1]; tumour line A) 35.5 µM
inactive: Potency (Tov112D) | activity, negative = cell killing [1, 4] -11.2% | activity, negative = cell killing [1, 5] -8.64% | activity, negative = cell killing [1, 6] -16.5% | Potency (astro)

CC(COc1ccccc1)NN (configuration not stated)
inactive: Potency (Tov112D) | activity, negative = cell killing [1, 4] -5.24% | activity, negative = cell killing [1, 5] 14.4% | activity, negative = cell killing [1, 7] -26.7% | activity, negative = cell killing [1, 6] 4.61% | Potency (astro)

Cc1nc([N+](=O)[O-])cn1-c1ccc([N+](=O)[O-])cc1
inactive: Potency (Tov112D) | activity, negative = cell killing [1, 4] -9.26% | activity, negative = cell killing [1, 5] -5.48% | activity, negative = cell killing [1, 7] -16.5% | activity, negative = cell killing [1, 6] 4.99% | Potency (astro)

CC(C)(C)c1nnc(NS(=O)(=O)c2ccccc2)s1
inactive: Potency (Tov112D) | activity, negative = cell killing [1, 4] -2.48% | activity, negative = cell killing [1, 5] -22.3% | activity, negative = cell killing [1, 7] -25.7% | activity, negative = cell killing [1, 6] -15.6% | Potency (astro)

CC(C(=O)O)c1ccc(/C=C2\CCCCC2=O)cc1 (configuration not stated)
inactive: Potency (Tov112D) | activity, negative = cell killing [1, 4] -2.39% | activity, negative = cell killing [1, 5] -17% | activity, negative = cell killing [1, 7] -27.9% | activity, negative = cell killing [1, 6] 3.8% | Potency (astro)

CCOC(=O)NNc1ccc(N(CC)CC(C)O)nn1 (configuration not stated)
inactive: Potency (Tov112D) | activity, negative = cell killing [1, 4] -1.62% | activity, negative = cell killing [1, 5] -9.84% | activity, negative = cell killing [1, 7] -25.2% | activity, negative = cell killing [1, 6] 10.8% | Potency (astro)

CN(C)C(=O)CNC(=O)Cc1ccccc1
inactive: Potency (Tov112D) | activity, negative = cell killing [1, 4] -9.58% | activity, negative = cell killing [1, 5] -2.49% | activity, negative = cell killing [1, 7] -22.3% | activity, negative = cell killing [1, 6] 4.09% | Potency (astro)

N[C@@H](Cc1cc(I)c(O)c(I)c1)C(=O)O
inactive: Potency (Tov112D) | activity, negative = cell killing [1, 4] 3.22% | activity, negative = cell killing [1, 5] 2.54% | activity, negative = cell killing [1, 7] 14.8% | activity, negative = cell killing [1, 6] 3.63% | Potency (astro)

O=C(O)c1ccccc1Nc1cc(Cl)ccc1C(=O)O
inactive: Potency (Tov112D) | activity, negative = cell killing [1, 4] -6.14% | activity, negative = cell killing [1, 5] -11.1% | activity, negative = cell killing [1, 7] -27.3% | activity, negative = cell killing [1, 6] 1.8% | Potency (astro)

CN1CCCN=C1/C=C/c1cccs1
inactive: Potency (Tov112D) | activity, negative = cell killing [1, 4] -1.18% | activity, negative = cell killing [1, 5] -9.69% | activity, negative = cell killing [1, 7] -29.5% | activity, negative = cell killing [1, 6] 6.9% | Potency (astro)

CCOC(=O)OCC/C(SC(=O)OCC)=C(\C)N(C=O)Cc1cnc(C)nc1N
inactive: Potency (Tov112D) | activity, negative = cell killing [1, 4] -4.41% | activity, negative = cell killing [1, 5] -10.3% | activity, negative = cell killing [1, 7] -26% | activity, negative = cell killing [1, 6] -10.1% | Potency (astro)

C=CC[N+]1([C@H]2C[C@H]3[C@@H]4CC[C@H]5C[C@H](OC(C)=O)[C@@H](N6CCCCC6)C[C@]5(C)[C@H]4CC[C@]3(C)[C@H]2OC(=O)CC)CCCCC1
inactive: Potency (Tov112D) | activity, negative = cell killing [1, 4] -10% | activity, negative = cell killing [1, 5] -23% | activity, negative = cell killing [1, 6] -14.4% | Potency (astro)
active: Potency ([1]; tumour line A) 6.31 µM

CCOc1ccc(NS(=O)(=O)c2ccc(N)cc2)nn1
inactive: Potency (Tov112D) | activity, negative = cell killing [1, 4] -20.8% | activity, negative = cell killing [1, 5] 5.52% | activity, negative = cell killing [1, 7] -27.9% | activity, negative = cell killing [1, 6] 9.99% | Potency (astro)

OCc1cccnc1
inactive: Potency (Tov112D) | activity, negative = cell killing [1, 4] -6.38% | activity, negative = cell killing [1, 5] -1.28% | activity, negative = cell killing [1, 7] -22% | activity, negative = cell killing [1, 6] -5.89% | Potency (astro)

OCCCc1ccccc1
inactive: Potency (Tov112D) | activity, negative = cell killing [1, 4] -21.4% | activity, negative = cell killing [1, 5] -9.24% | activity, negative = cell killing [1, 7] -22.3% | activity, negative = cell killing [1, 6] 2.38% | Potency (astro)

COc1cc(NS(=O)(=O)c2ccc(N)cc2)nc(C)n1
inactive: Potency (Tov112D) | activity, negative = cell killing [1, 4] -1.01% | activity, negative = cell killing [1, 5] -8.58% | activity, negative = cell killing [1, 7] -28.7% | activity, negative = cell killing [1, 6] 5.24% | Potency (astro)

Nc1c[n+](N2CCOCC2)no1
inactive: Potency (Tov112D) | activity, negative = cell killing [1, 4] 3.67% | activity, negative = cell killing [1, 5] -1.79% | activity, negative = cell killing [1, 7] -15.9% | activity, negative = cell killing [1, 6] -4.45% | Potency (astro)

CC(=O)OCC(=O)Nc1cc(C#N)cc(NC(=O)COC(C)=O)c1Cl
inactive: Potency (Tov112D) | activity, negative = cell killing [1, 4] -11% | activity, negative = cell killing [1, 5] -1.03% | activity, negative = cell killing [1, 6] -3.42% | Potency (astro)

O=[N+]([O-])c1nccn1CO[C@@H](CO)[C@H](O)CO
inactive: Potency (Tov112D) | activity, negative = cell killing [1, 4] -1.15% | activity, negative = cell killing [1, 5] -7.16% | activity, negative = cell killing [1, 6] -8.18% | Potency (astro)

CCCCCC1Nc2cc(C(F)(F)F)c(S(N)(=O)=O)cc2S(=O)(=O)N1 (configuration not stated)
inactive: Potency (Tov112D) | activity, negative = cell killing [1, 4] -8.57% | activity, negative = cell killing [1, 5] -19.1% | activity, negative = cell killing [1, 6] -6.63% | Potency (astro)

O=C(Oc1ccccc1)c1ccccc1O
inactive: Potency (Tov112D) | activity, negative = cell killing [1, 4] -4.53% | activity, negative = cell killing [1, 5] 13.5% | activity, negative = cell killing [1, 7] -25.7% | activity, negative = cell killing [1, 6] -8.91% | Potency (astro) | max response [2] 9.53% and -0.74% | outcome [3]

Source: PubChem BioAssay (NCATS)
